Reference: paper PMC8222333, “AsCas12a ultra nuclease facilitates the rapid generation of therapeutic cell medicines”

Columns and labels:
Experiment in all cases: Spec-seq (native PAGE EMSA with sequencing of bound and unbound); 25 mM Tris-HCl pH 7.4, 150 mM KCl, 5 mM MgCl2, 10% glycerol, 1 mM DTT, 40 ng/uL salmon sperm DNA; 400 nM Cas12a, 480 nM crRNA, 50 nM library, 37 C 1 h; native PAGE at room temperature; high values mean tight binding
Conditions in all cases: protein: recombinant
dAsCas12a E174R = dAsCas12a E174R (Acidaminococcus sp., UniProt U2UMQ6 1-1307, E174R;D908A;E993A;D1235A);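 further: relative affinity from the bound to unbound sequence frequency ratio in Spec-seq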
dAsCas12a S542R = dAsCas12a S542R (Acidaminococcus sp., UniProt U2UMQ6 1-1307, S542R;D908A;E993A;D1235A);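 further: relative affinity from the bound to unbound sequence frequency ratio in Spec-seq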
d-enCas12a = d-enCas12a (Acidaminococcus sp., UniProt U2UMQ6 1-1307, E174R;S542R;K548R;D908A;E993A;D1235A)
d-enCas12a-Ultra = d-enCas12a-Ultra (Acidaminococcus sp., UniProt U2UMQ6 1-1307, E174R;S542R;K548R;M537R;F870L;D908A;E993A;D1235A);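 further: relative affinity from the bound to unbound sequence frequency ratio in Spec-seq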
dAsCas12a K548R = dAsCas12a K548R (Acidaminococcus sp., UniProt U2UMQ6 1-1307, K548R;D908A;E993A;D1235A)

B1: ATCT (dsDNA)
DNA 1: GCTATCTAGTGCTCAGTACGCACTGATCTAGGAAACTTCTGGCAGGACCAGGTCATGAGATCGGAAGAGCACACGTCTGAACTCCAGTCA
DNA 2: TGACTGGAGTTCAGACGTGTGCTCTTCCGATCTCATGACCTGGTCCTGCCAGAAGTTTCCTAGATCAGTGCGTACTGAGCACTAGATAGC
RNA: AAUUUCUACUCUUGUAGAUAGGAAACUUCUGGCAGGACC
binding signal (dAsCas12a E174R): -8.78 lnKA
binding signal (dAsCas12a S542R): -7.09 lnKA
binding signal (d-enCas12a): -3.06 lnKA
binding signal (d-enCas12a-Ultra): -0.664 lnKA

B2: CCCG (dsDNA)
DNA 1: GCTATCTAGTGCTCAGTACGCACTGCCCGAGGAAACTTCTGGCAGGACCAGGTCATGAGATCGGAAGAGCACACGTCTGAACTCCAGTCA
DNA 2: TGACTGGAGTTCAGACGTGTGCTCTTCCGATCTCATGACCTGGTCCTGCCAGAAGTTTCCTCGGGCAGTGCGTACTGAGCACTAGATAGC
RNA: AAUUUCUACUCUUGUAGAUAGGAAACUUCUGGCAGGACC
binding signal (dAsCas12a E174R): -8.56 lnKA
binding signal (dAsCas12a S542R): -6.18 lnKA
binding signal (d-enCas12a): -4.37 lnKA
binding signal (d-enCas12a-Ultra): -0.97 lnKA

B3: CTAG (dsDNA)
DNA 1: GCTATCTAGTGCTCAGTACGCACTGCTAGAGGAAACTTCTGGCAGGACCAGGTCATGAGATCGGAAGAGCACACGTCTGAACTCCAGTCA
DNA 2: TGACTGGAGTTCAGACGTGTGCTCTTCCGATCTCATGACCTGGTCCTGCCAGAAGTTTCCTCTAGCAGTGCGTACTGAGCACTAGATAGC
RNA: AAUUUCUACUCUUGUAGAUAGGAAACUUCUGGCAGGACC
binding signal (dAsCas12a E174R): -8.81 lnKA
binding signal (dAsCas12a S542R): -8.57 lnKA
binding signal (d-enCas12a): -5.78 lnKA
binding signal (d-enCas12a-Ultra): -3.2 lnKA

B4: CTGT (dsDNA)
DNA 1: GCTATCTAGTGCTCAGTACGCACTGCTGTAGGAAACTTCTGGCAGGACCAGGTCATGAGATCGGAAGAGCACACGTCTGAACTCCAGTCA
DNA 2: TGACTGGAGTTCAGACGTGTGCTCTTCCGATCTCATGACCTGGTCCTGCCAGAAGTTTCCTACAGCAGTGCGTACTGAGCACTAGATAGC
RNA: AAUUUCUACUCUUGUAGAUAGGAAACUUCUGGCAGGACC
binding signal (dAsCas12a E174R): -8.89 lnKA
binding signal (dAsCas12a S542R): -8.52 lnKA
binding signal (d-enCas12a): -5.79 lnKA
binding signal (d-enCas12a-Ultra): -3.21 lnKA

B5: ATGC (dsDNA)
DNA 1: GCTATCTAGTGCTCAGTACGCACTGATGCAGGAAACTTCTGGCAGGACCAGGTCATGAGATCGGAAGAGCACACGTCTGAACTCCAGTCA
DNA 2: TGACTGGAGTTCAGACGTGTGCTCTTCCGATCTCATGACCTGGTCCTGCCAGAAGTTTCCTGCATCAGTGCGTACTGAGCACTAGATAGC
RNA: AAUUUCUACUCUUGUAGAUAGGAAACUUCUGGCAGGACC
binding signal (dAsCas12a E174R): -8.95 lnKA
binding signal (dAsCas12a S542R): -8.32 lnKA
binding signal (d-enCas12a): -5.32 lnKA
binding signal (d-enCas12a-Ultra): -2.52 lnKA

B6: GATC (dsDNA)
DNA 1: GCTATCTAGTGCTCAGTACGCACTGGATCAGGAAACTTCTGGCAGGACCAGGTCATGAGATCGGAAGAGCACACGTCTGAACTCCAGTCA
DNA 2: TGACTGGAGTTCAGACGTGTGCTCTTCCGATCTCATGACCTGGTCCTGCCAGAAGTTTCCTGATCCAGTGCGTACTGAGCACTAGATAGC
RNA: AAUUUCUACUCUUGUAGAUAGGAAACUUCUGGCAGGACC
binding signal (dAsCas12a E174R): -8.27 lnKA
binding signal (dAsCas12a S542R): -8.34 lnKA
binding signal (d-enCas12a): -3.86 lnKA
binding signal (d-enCas12a-Ultra): -1.57 lnKA

B7: CATC (dsDNA)
DNA 1: GCTATCTAGTGCTCAGTACGCACTGCATCAGGAAACTTCTGGCAGGACCAGGTCATGAGATCGGAAGAGCACACGTCTGAACTCCAGTCA
DNA 2: TGACTGGAGTTCAGACGTGTGCTCTTCCGATCTCATGACCTGGTCCTGCCAGAAGTTTCCTGATGCAGTGCGTACTGAGCACTAGATAGC
RNA: AAUUUCUACUCUUGUAGAUAGGAAACUUCUGGCAGGACC
binding signal (dAsCas12a E174R): -8.78 lnKA
binding signal (dAsCas12a S542R): -8.13 lnKA
binding signal (dAsCas12a K548R): -8.88 lnKA
binding signal (d-enCas12a): -3.35 lnKA
binding signal (d-enCas12a-Ultra): -1.16 lnKA

B8: CGTT (dsDNA)
DNA 1: GCTATCTAGTGCTCAGTACGCACTGCGTTAGGAAACTTCTGGCAGGACCAGGTCATGAGATCGGAAGAGCACACGTCTGAACTCCAGTCA
DNA 2: TGACTGGAGTTCAGACGTGTGCTCTTCCGATCTCATGACCTGGTCCTGCCAGAAGTTTCCTAACGCAGTGCGTACTGAGCACTAGATAGC
RNA: AAUUUCUACUCUUGUAGAUAGGAAACUUCUGGCAGGACC
binding signal (dAsCas12a E174R): -8.95 lnKA
binding signal (dAsCas12a S542R): -8.31 lnKA
binding signal (d-enCas12a): -5.2 lnKA
binding signal (d-enCas12a-Ultra): -2.1 lnKA

B9: GCCA (dsDNA)
DNA 1: GCTATCTAGTGCTCAGTACGCACTGGCCAAGGAAACTTCTGGCAGGACCAGGTCATGAGATCGGAAGAGCACACGTCTGAACTCCAGTCA
DNA 2: TGACTGGAGTTCAGACGTGTGCTCTTCCGATCTCATGACCTGGTCCTGCCAGAAGTTTCCTTGGCCAGTGCGTACTGAGCACTAGATAGC
RNA: AAUUUCUACUCUUGUAGAUAGGAAACUUCUGGCAGGACC
binding signal (dAsCas12a E174R): -8.91 lnKA
binding signal (dAsCas12a S542R): -6.67 lnKA
binding signal (d-enCas12a): -4.72 lnKA
binding signal (d-enCas12a-Ultra): -1.33 lnKA

B10: CTAT (dsDNA)
DNA 1: GCTATCTAGTGCTCAGTACGCACTGCTATAGGAAACTTCTGGCAGGACCAGGTCATGAGATCGGAAGAGCACACGTCTGAACTCCAGTCA
DNA 2: TGACTGGAGTTCAGACGTGTGCTCTTCCGATCTCATGACCTGGTCCTGCCAGAAGTTTCCTATAGCAGTGCGTACTGAGCACTAGATAGC
RNA: AAUUUCUACUCUUGUAGAUAGGAAACUUCUGGCAGGACC
binding signal (dAsCas12a E174R): -8.81 lnKA
binding signal (dAsCas12a S542R): -8.52 lnKA
binding signal (d-enCas12a): -5.65 lnKA
binding signal (d-enCas12a-Ultra): -3.31 lnKA

B11: CATA (dsDNA)
DNA 1: GCTATCTAGTGCTCAGTACGCACTGCATAAGGAAACTTCTGGCAGGACCAGGTCATGAGATCGGAAGAGCACACGTCTGAACTCCAGTCA
DNA 2: TGACTGGAGTTCAGACGTGTGCTCTTCCGATCTCATGACCTGGTCCTGCCAGAAGTTTCCTTATGCAGTGCGTACTGAGCACTAGATAGC
RNA: AAUUUCUACUCUUGUAGAUAGGAAACUUCUGGCAGGACC
binding signal (dAsCas12a E174R): -7.55 lnKA
binding signal (dAsCas12a S542R): -8.31 lnKA
binding signal (d-enCas12a): -2.95 lnKA
binding signal (d-enCas12a-Ultra): -0.95 lnKA

B12: CATG (dsDNA)
DNA 1: GCTATCTAGTGCTCAGTACGCACTGCATGAGGAAACTTCTGGCAGGACCAGGTCATGAGATCGGAAGAGCACACGTCTGAACTCCAGTCA
DNA 2: TGACTGGAGTTCAGACGTGTGCTCTTCCGATCTCATGACCTGGTCCTGCCAGAAGTTTCCTCATGCAGTGCGTACTGAGCACTAGATAGC
RNA: AAUUUCUACUCUUGUAGAUAGGAAACUUCUGGCAGGACC
binding signal (dAsCas12a E174R): -8.38 lnKA
binding signal (dAsCas12a S542R): -8.49 lnKA
binding signal (d-enCas12a): -4.73 lnKA
binding signal (d-enCas12a-Ultra): -2.28 lnKA

B13: CCCA (dsDNA)
DNA 1: GCTATCTAGTGCTCAGTACGCACTGCCCAAGGAAACTTCTGGCAGGACCAGGTCATGAGATCGGAAGAGCACACGTCTGAACTCCAGTCA
DNA 2: TGACTGGAGTTCAGACGTGTGCTCTTCCGATCTCATGACCTGGTCCTGCCAGAAGTTTCCTTGGGCAGTGCGTACTGAGCACTAGATAGC
RNA: AAUUUCUACUCUUGUAGAUAGGAAACUUCUGGCAGGACC
binding signal (dAsCas12a E174R): -8.63 lnKA
binding signal (dAsCas12a S542R): -6.21 lnKA
binding signal (d-enCas12a): -3.48 lnKA
binding signal (d-enCas12a-Ultra): -0.7 lnKA

B14: CTCT (dsDNA)
DNA 1: GCTATCTAGTGCTCAGTACGCACTGCTCTAGGAAACTTCTGGCAGGACCAGGTCATGAGATCGGAAGAGCACACGTCTGAACTCCAGTCA
DNA 2: TGACTGGAGTTCAGACGTGTGCTCTTCCGATCTCATGACCTGGTCCTGCCAGAAGTTTCCTAGAGCAGTGCGTACTGAGCACTAGATAGC
RNA: AAUUUCUACUCUUGUAGAUAGGAAACUUCUGGCAGGACC
binding signal (dAsCas12a E174R): -8.73 lnKA
binding signal (dAsCas12a S542R): -7.58 lnKA
binding signal (d-enCas12a): -3.44 lnKA
binding signal (d-enCas12a-Ultra): -0.714 lnKA

B15: CACT (dsDNA)
DNA 1: GCTATCTAGTGCTCAGTACGCACTGCACTAGGAAACTTCTGGCAGGACCAGGTCATGAGATCGGAAGAGCACACGTCTGAACTCCAGTCA
DNA 2: TGACTGGAGTTCAGACGTGTGCTCTTCCGATCTCATGACCTGGTCCTGCCAGAAGTTTCCTAGTGCAGTGCGTACTGAGCACTAGATAGC
RNA: AAUUUCUACUCUUGUAGAUAGGAAACUUCUGGCAGGACC
binding signal (dAsCas12a E174R): -8.98 lnKA
binding signal (dAsCas12a S542R): -8.41 lnKA
binding signal (d-enCas12a): -4.47 lnKA
binding signal (d-enCas12a-Ultra): -1.3 lnKA
